From PubChem
MPTP inh = permeability transition pore inhibition; isolated mouse mitochondria, Ca2+ swelling absorbance, 30 min; inhibition, % at 10 µM; hit rate 1.4% among 360,000; AID 602449;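 active = inhibition of 50% or more, scaled per plate between neutral and stimulator controls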;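 also: 0% = DMSO wells given calcium and 100% = 1 mM EGTA wells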
Calb FLC = C. albicans growth modulation with fluconazole; C. albicans CaCi-2 (fluconazole-resistant clinical isolate) + fluconazole, Alamar Blue growth, 48 h; growth inhibition, % (no concentration beside the values); hit rate 0.57% among 300,000; AID 1979;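 active = growth inhibition above about 58% in most replicates, limit read from the data, passing the limit was not always enough; inconclusive = exactly half the replicates above a set limit; inactive = most replicates below a set limit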;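 also: all wells also contain fluconazole at 8 µg/ml as a sub-toxic cotreatment; 0% = median of DMSO wells and 100% = median of geldanamycin control wells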
Beta cell apopt = beta cell apoptosis inhibition. INS-1E cytokine-induced death, ATP luminescence, 48 h; percent of positive-control rescue, neutral wells zero. protection from apoptosis, % (no concentration beside the values). hit rate 0.8% among 300,000. AID 435005;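 active = Every replicate reaches about 75%, or at least half do and their mean reaches it too, limit read from the data; inconclusive = At least half of replicates reach the limit but their mean does not; inactive = Under half of replicates reach the limit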;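 also: 0% = cytokine-treated negative control wells and 100% = positive control rescue; higher means more ATP so stronger rescue from cytokine killing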
SKKanGAS inh = inhibitors of SKKanGAS S. pyogenes growth in kanamycin (SK-promoter or general growth effect). BacTiter-Glo, 6 h. inhibition, % at 7.5 µM. hit rate 1.3% among 300,000;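 active = mean replicate score, as percent of positive control median, at least 50; inconclusive = mean below 50 but one replicate at or above 50; inactive = mean and every replicate below 50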;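 also: strain carries kanamycin resistance gene driven by streptokinase promoter and grows in 40 µg/ml kanamycin; loss of luminescence reflects streptokinase promoter inhibition or plain growth inhibition; 0% = median of DMSO wells and 100% = positive control at its reference dose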
CSC inhib = blocks cancer stem cells; hit rate 1.1% among 300,000; cancer stem cell-like cells viability, luminescence; inhibition, % at 7.5 µM; AID 2717; in the data active = inhibition above about 75%; inconclusive = no clear call, values can overlap the other calls; tested in HMLE shEcad cells
Mdm2 MdmX PPI = disrupts the human Mdm2-MdmX interaction; inhibition, % at 8 µM; SaOS-2 split-luciferase Mdm2/MdmX complementation, luminescence; AID 485346; hit rate 3% among 330,000;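 active = inhibition of at least 50% at 8 µM in the primary screen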
Target sequence (O15151 whole entry, looked up): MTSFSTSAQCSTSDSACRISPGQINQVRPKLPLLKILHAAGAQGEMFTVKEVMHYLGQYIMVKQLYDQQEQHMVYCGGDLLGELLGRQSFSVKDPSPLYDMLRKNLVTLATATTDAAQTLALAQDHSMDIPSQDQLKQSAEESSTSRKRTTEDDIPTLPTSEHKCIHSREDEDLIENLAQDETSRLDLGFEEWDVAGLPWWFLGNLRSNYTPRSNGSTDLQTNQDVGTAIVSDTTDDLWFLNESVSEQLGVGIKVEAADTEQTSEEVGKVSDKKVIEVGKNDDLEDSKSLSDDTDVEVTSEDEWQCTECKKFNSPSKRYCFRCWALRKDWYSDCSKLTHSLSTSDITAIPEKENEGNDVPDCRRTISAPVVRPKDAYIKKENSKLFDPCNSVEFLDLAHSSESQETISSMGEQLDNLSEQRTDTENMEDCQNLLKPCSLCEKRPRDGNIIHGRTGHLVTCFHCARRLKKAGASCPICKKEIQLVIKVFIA
Target sequence (Q00987 whole entry, looked up): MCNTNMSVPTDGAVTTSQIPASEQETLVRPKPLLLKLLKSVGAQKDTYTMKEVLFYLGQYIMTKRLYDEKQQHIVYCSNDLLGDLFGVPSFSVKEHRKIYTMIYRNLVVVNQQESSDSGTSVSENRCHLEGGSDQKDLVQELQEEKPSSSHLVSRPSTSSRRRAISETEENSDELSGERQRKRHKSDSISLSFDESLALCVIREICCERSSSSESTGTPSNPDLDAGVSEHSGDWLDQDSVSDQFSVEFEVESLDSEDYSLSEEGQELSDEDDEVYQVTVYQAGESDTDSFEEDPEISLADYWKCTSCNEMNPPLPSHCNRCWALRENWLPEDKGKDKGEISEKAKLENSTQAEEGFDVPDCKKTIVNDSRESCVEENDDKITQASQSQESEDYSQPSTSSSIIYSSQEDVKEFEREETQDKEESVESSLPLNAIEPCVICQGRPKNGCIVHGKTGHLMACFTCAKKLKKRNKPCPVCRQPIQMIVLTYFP
Mdm2 MdmX conf = confirmation of human Mdm2/MdmX interaction inhibitors; AID 489028; inhibition, % at 8 µM; Mdm2-MdmX binding, luminescent assay; shares compounds with Mdm2 MdmX PPI; hit rate 55% among 10,000; in the data active = inhibition above about 40%
Full FLuc ctr = counter-screen for Mdm2/MdmX inhibitors: full-length luciferase; shares compounds with Mdm2 MdmX PPI; SaOS-2 full-length luciferase counterscreen, luminescence; inhibition, % at 8 µM; hit rate 77% among 6,200; AID 504607;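 active = mean inhibition at 8 µM reaching about 37%, which flags the compound as non-specific, limit read from the data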;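 also: p53-null SaOS-2 cells with luciferase driven by a doxycycline-inducible promoter; compound on cells about two nights before reading with doxycycline added after day one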
The depositor's hits bear a star; u = inconclusive; x = no result given; + = active, no number. In the library only some 5.4% were active in any assay of this set; here they are far more common.

SMILES	MPTP inh	Calb FLC	Beta cell apopt	SKKanGAS inh	CSC inhib	Mdm2 MdmX PPI	Mdm2 MdmX conf	Full FLuc ctr
OCC1OC(n2cnc3c(NCc4ccco4)ncnc32)C(O)C1O (stereo unspecified)	-1	x	x	x	x	x	x	x
CCOc1ccc(CCNC(=O)CCS(=O)(=O)c2ccc(Cl)cc2)cc1OCC	0	-7	-6	-4	-13	2	x	x
CCOC(=O)CN1C(=O)C(O)=C(C(C)=O)C1c1ccc([N+](=O)[O-])cc1 (stereo unspecified)	0	-3	x	4	9	14	x	x
C/C=C/C(=O)OCC(=O)Nc1nc2ccc(C)cc2s1	1	-5	3	4	-12	-6	x	x
CCc1ccc(C(=O)Nc2nc3ccccc3[nH]2)cc1	-2	-4	44	63*	31	56*	52*	72*
O=C(OCn1ncc(Cl)c(Cl)c1=O)c1cccc(C(F)(F)F)c1	-1	98*	7	5	23	82*	100*	52*
COc1cc(/C=C(\C#N)C(=O)N2CCOCC2)ccc1OCc1ccccc1	0	-7	-2	16	-2	-32	x	x
Cc1ccc(Sc2cc(C)nc(-c3ccccn3)n2)cc1	2	32	87*	85*	-3	-4	x	x
CCN1CCC(N2CCN(c3ccccc3OC)CC2)CC1	1	2	-3	1	-16	14	x	x
CC(C)(C)Cc1nnc(NC(=O)Cc2cccs2)s1	-1	-13	x	11	-2	-21	x	x
Nc1nc(N)c2c(ccc3nccc32)[nH]1	-2	24	11	40	43	51*	38	x
CCc1nnc(NC(=O)c2nc(S(=O)(=O)Cc3cccc(C)c3)ncc2Cl)s1	-1	14	-30	2	110*	100*	99*	51*
Cc1cc(O)c(/C=N/OCc2ccc(Cl)cc2Cl)c(=O)o1	0	-2	-7	-7	6	17	x	x
COC(=O)c1ccc(CN2CCCC(C(=O)c3cc(F)ccc3OC)C2)cc1 (stereo unspecified)	0	2	x	0	5	-7	x	x
COc1ccc(-c2oc(=O)c3cc(OC)c(OC)cc3c2C#C[C@]2(O)CC[C@H]3[C@@H]4CCc5cc(OC)ccc5[C@H]4CC[C@@]32C)cc1	-1	x	-2	x	0	70*	10	x
Cc1ccc(N(CC(=O)NC(C)(C)C)C(=O)CCC(=O)Nc2ccccn2)c(C)c1	0	x	x	x	x	x	x	x
Cc1nc(SCc2nc3c([N+](=O)[O-])cccc3[nH]2)c2oc3ccccc3c2n1	2	x	-7	x	x	58*	14	x
CC1CN(Cc2ccccc2)c2nc3c(c(=O)n(CC(N)=O)c(=O)n3C)n2C1 (stereo unspecified)	0	u	-1	-3	6	-5	x	x
COc1ccc(-c2n[nH]c3c2CN(C(=O)c2ccc(OC)c(OC)c2)CC3)cc1	1	-7	4	-5	41	58*	58*	55*
CCC1CCc2c(sc3nc(SCC(=O)NCc4ccco4)n(-c4ccccc4)c(=O)c23)C1 (stereo unspecified)	0	3	10	1	-42	55*	11	x
CC1(C(=O)NS(=O)(=O)C2CC2)CCCN(C(=O)COc2ccccc2)C1 (stereo unspecified)	-2	x	x	x	x	x	x	x
Cc1ccc(NC(=O)COC(=O)c2ccc([N+](=O)[O-])o2)cc1S(=O)(=O)N1CCCCCC1	0	-16	-11	3	-5	0	x	x
CCOc1cccc(/C=C/c2ccc3cccc(O)c3n2)c1O	3	-4	36	107*	57	67*	-36	x
CCc1ccc(NC(=O)Cn2c(=O)c3cccn3c3ccccc32)cc1	-1	-4	20	0	20	66*	61*	55*
COc1ccc(/C=N/NC(=O)c2ccccc2O)cc1Cn1cc([N+](=O)[O-])cn1	1	-2	-1	-1	7	-9	x	x
SMILES	MPTP inh	Calb FLC	Beta cell apopt	SKKanGAS inh	CSC inhib	Mdm2 MdmX PPI	Mdm2 MdmX conf	Full FLuc ctr
Cc1ccc(Nc2nc(N)nc(CSc3nnc(-c4ccncc4)o3)n2)cc1	0	x	-9	2	-13	67*	20	x
Cc1nc(N2CCN(C)CC2)c2c(C)c(C(=O)Nc3ccc(C)c(F)c3)sc2n1	-2	-7	-11	-13	10	50*	34	x
COc1ccc(C(=O)c2oc3nc(C)cc(C)c3c2N)cc1	-2	-10	4	7	-17	-1	x	x
O=C(CSc1nc2cc(Cl)ccc2c(=O)n1Cc1ccco1)Nc1ccc(S(=O)(=O)N2CCOCC2)cc1	3	-6	-6	15	4	15	x	x
O=C(COC(=O)Cc1ccsc1)Nc1ccc(F)cc1Cl	-3	x	x	x	x	3	x	x
CCOC(=O)/C(C#N)=C/c1cc(C)n(-c2ccccc2)c1C	1	28	-5	-9	-10	52*	66*	170*
COc1coc(C(O)CN)cc1=O (stereo unspecified)	1	-3	-4	0	-7	-30	x	x
Cc1ccc(NC(=O)c2oc3ccc(S(=O)(=O)N4CCC5(CC4)OCCO5)cc3c2C)cc1C	-5	2	9	15	17	23	x	x
CCN(Cc1ccc(OC)c(F)c1)C(=O)CCl	-1	-3	-16	-3	-13	89*	63*	22
COc1ccc(-c2cc3c(=O)n(CC(=O)NCCCN4CCC(N5CCCCC5)CC4)ncn3n2)cc1	2	x	5	-1	18	67*	26	x
Cc1cc(NC2CCCC2)n2ncc(-c3ccccc3)c2n1	0	1	11	23	29	84*	82*	181*
O=C(CCCN1C(=O)/C(=C/c2cccc(Br)c2)SC1=S)Nc1ccccn1	2	14	-21	28	44	69*	84*	31
COc1ccc(Cc2nnc(SCc3ccc([N+](=O)[O-])cc3)o2)cc1	-1	13	-18	-5	8	60*	61*	29
Cc1ccc(-c2cc(C(F)F)nc3sc4c(=O)[nH]cnc4c23)cc1	0	x	14	x	-6	71*	-2	x
Cc1c(C(=O)OC(C)CCN(C)C)oc2ccccc12 (stereo unspecified)	0	-15	-1	2	-2	16	x	x
Cc1nc(C(=O)NC2CCCCC2)sc1C1(C)CC(c2cccc([N+](=O)[O-])c2)=NO1 (stereo unspecified)	-2	-18	12	19	16	39	x	x
CCc1cccc(C)c1NC(=O)C1CCN(C(=O)c2ccc([N+](=O)[O-])cc2)CC1	2	u	-2	5	-10	-14	x	x
Cc1ccsc1/C=N/NC(=O)c1ccc([N+](=O)[O-])cc1	0	-16	24	-5	-4	-8	x	x
CCCOC(=O)c1ccc(NC(=O)C2C3CCC(C3)C2C(=O)O)cc1 (stereo unspecified)	-1	4	2	2	-1	-44	x	x
CC1CC(C)CN(CCCNC(=O)C2CCN(c3ncnc4c3sc3cccc(F)c34)CC2)C1 (stereo unspecified)	x	0	5	1	-14	56*	34	64*
CCOc1ccc(CN(C)CC(=O)NCc2ccc(F)cc2)cc1	1	-3	-8	0	1	-3	x	x
